From PubChem BioAssay (EPA / NIEHS) come the findings set out here.

The target of assay [1] is Cellular tumor antigen p53 (Homo sapiens) (UniProt P04637). Briefly: TOX21_p53_BLA_p3_ratio: Tox21 HCT-116 p53 Agonism Beta-lactamase Assay, Ratio, Phase 3 (AID 2283596). In outline: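 Cells were seeded at 4000/well, rested 5 h at 37C, then dosed with DMSO compound solutions (217-fold dilution) for 16 h. CCF4-AM substrate was loaded for 2 h at room temperature, and the 460/530 nm emission ratio was fitted for gain of signal versus DMSO.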

The nature of assay [2]: TOX21_p53_BLA_p4_viability: Viability Assessment in the Tox21 HCT-116 p53 Agonism Beta-lactamase Assay, Phase 4 (AID 2283597).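 Note: hits lower the luminescence signal meaning cytotoxicity.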 In outline: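 Cytotoxicity was inferred from loss of CellTiter-Glo luminescence. HCT116 cells had been dosed with compounds after 5 h plating, incubated 16 h at 37C and 5% CO2, and exposed to the CCF4-AM substrate for 2 h.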
The target of assay [3] is Cellular tumor antigen p53 (Homo sapiens) (UniProt P04637). Briefly: TOX21_p53_BLA_p5_ratio: Tox21 HCT-116 p53 Agonism Beta-lactamase Assay, Ratio, Phase 5 (AID 2283599). In outline: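 HCT-116 cells carrying a p53-inducible beta-lactamase reporter were seeded at 4000 cells/well and dosed after 5 h with compound in DMSO (217-fold dilution). After 16 h at 37C, CCF4-AM substrate was added for 2 h, and the 460/530 nm emission ratio was scored as gain-of-signal versus DMSO.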

Assay [4] in a line: TOX21_p53_BLA_p5_viability: Viability Assessment in the Tox21 HCT-116 p53 Agonism Beta-lactamase Assay, Phase 5 (AID 2283600). In outline:
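Luciferase-coupled ATP quantitation of cells treated for 16 h (37C, 5% CO2) with test chemicals delivered in DMSO via a 217-fold dilution; 4000 cells/well; reagent incubated 30 min at room temperature before luminescence reading.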

Assay [5] has as its target Cellular tumor antigen p53 (Homo sapiens) (UniProt P04637). Put plainly: TOX21_p53_BLA_p4_ratio: Tox21 HCT-116 p53 Agonism Beta-lactamase Assay, Ratio, Phase 4 (AID 2283601). In outline:
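HCT116 cells carrying an inducible beta-lactamase reporter were plated at 4000 cells/well, rested 5 h, then exposed to compounds in DMSO (217-fold dilution) for 16 h at 37C. CCF4-AM substrate was loaded 2 h at room temperature; 460/530 nm emission ratio scored gain-of-signal versus DMSO.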

Assay [6] is described as follows: CEETOX_H295R_MTT_cell_viability: Viability Assessment in the CeeTox HT-H295R MTT Assay (AID 2283718; active = hit-call score of the fitted dose curve at least 0.9, where 1 is the maximum; inactive = score below 0.9). In outline: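 H295R cells prestimulated 48 h with 10 uM forskolin, then exposed 48 h to test chemical (0.1% DMSO final). Viability by MTT (0.5 mg/ml, 4 h, 37 C), absorbance 570/650 nm; percent change versus DMSO, bidirectional fit.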
The nature of assay [7]: ACEA_AR_agonist_AUC_viability: ACEA Biosciences xCELLigence Real-Time Cell Analysis on Androgen Receptor Agonism for Viability (AID 2283775). In outline:
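Viability endpoint from xCELLigence impedance in 22Rv1 prostate cells at 80 h. Eight-point series, 100 uM maximum final.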

The nature of assay [8]: ACEA_AR_antagonist_AUC_viability: ACEA Biosciences xCELLigence Real-Time Cell Analysis on Androgen Receptor Antagonism for Viability (AID 2283776).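 Note: 22Rv1 human prostate cancer cells growing on impedance electrode plates; area under impedance growth curve at 80 h after dosing as viability; hits lower the growth signal relative to DMSO meaning cytotoxicity.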 The gist of the method:
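Real-time electrical impedance tracks 22Rv1 proliferation after continuous compound exposure (top 100 uM final, 1:4 steps, 8 concentrations). The 80 h area-under-curve serves as the cytotoxicity readout relative to DMSO.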

In assay [9] the test system is Thyroperoxidase (TPO), gene 54314. Put plainly: CCTE_Simmons_AUR_rTPO: CCTE's Amplex UltraRed Assay for Thyroperoxidase (TPO) Inhibition, Simmons Lab (AID 2283662).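 Note: potency for loss of signal meaning inhibition of peroxidase activity.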 In outline:
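Rat thyroid microsomal TPO + 25 uM AUR in 200 mM K phosphate; cpd 5 nM–87.5 uM [final], 8 conc, 0.5% DMSO; 300 uM H2O2 starts rxn; 37C dark 30 min; endpoint FI 544/590 nm; n=3.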

Assay [10] is described as follows: CCTE_Simmons_CellTiterGLO_HEK293T: Viability Assessment in CCTE's Assays for Thyroperoxidase (TPO) Inhibition, Simmons Lab (AID 2283665).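 Note: cells exposed to compound for 24 h before readout; actives reduce ATP signal below DMSO vehicle meaning cytotoxicity.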 In outline: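 Luminescent ATP readout (CellTiter-Glo, 20 min at room temperature) after 24 hr exposure of HEK293T cells to 5 nM–87.5 uM final compound; signal loss relative to DMSO vehicle indicated cytotoxicity; dichlone titrated as positive control.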
For orientation: Cellular ATP, detected with luciferase, serves as a proxy for viable cell number.

Assay [11] concerns the target Luciferin 4-monooxygenase (Photinus pyralis) (UniProt P08659). Briefly: CCTE_Simmons_QuantiLum_inhib_2: CCTE's Firefly Luciferase Inhibition Assay, Simmons Lab (AID 2283767).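 Note: potency for inhibitors that lower luciferase luminescence relative to DMSO.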 The gist of the method:
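Cell-free QuantiLum luciferase, 5 ng/well; compounds 5 nM–87.5 uM final, 8 conc, 0.5% DMSO; 30 min, 37C, dark. Detection reagent (150 uM D-luciferin, 147 uM dATP, CoA, DTT, pH 7.8 final) injected per well, kinetic luminescence. Triplicate biological replicates.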

Several values for one entry are separate records, joined by “and”; a condition that tells them apart may be missing. Equal values may be shown once. Results filed as inconclusive are left out. Activity calls are given as the source filed them. Rule for the calls, unless noted: active = hit-call score of the fitted dose curve at least 0.9, where 1 is the maximum; inconclusive = response in the unintended direction; inactive = score below 0.9.

Cellular tumor antigen p53 (Homo sapiens), sequence (P04637 whole entry, looked up): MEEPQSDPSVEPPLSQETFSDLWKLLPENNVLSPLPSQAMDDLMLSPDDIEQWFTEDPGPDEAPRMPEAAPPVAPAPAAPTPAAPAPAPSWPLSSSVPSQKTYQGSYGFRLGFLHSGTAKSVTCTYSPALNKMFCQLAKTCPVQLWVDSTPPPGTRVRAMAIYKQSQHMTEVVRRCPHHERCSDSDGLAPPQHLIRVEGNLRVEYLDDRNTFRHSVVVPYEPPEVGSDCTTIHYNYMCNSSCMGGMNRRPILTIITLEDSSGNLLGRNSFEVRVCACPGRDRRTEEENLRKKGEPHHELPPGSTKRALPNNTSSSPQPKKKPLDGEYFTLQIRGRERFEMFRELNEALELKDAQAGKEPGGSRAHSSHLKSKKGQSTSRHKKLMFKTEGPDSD
Luciferin 4-monooxygenase (Photinus pyralis), sequence (P08659 whole entry, looked up): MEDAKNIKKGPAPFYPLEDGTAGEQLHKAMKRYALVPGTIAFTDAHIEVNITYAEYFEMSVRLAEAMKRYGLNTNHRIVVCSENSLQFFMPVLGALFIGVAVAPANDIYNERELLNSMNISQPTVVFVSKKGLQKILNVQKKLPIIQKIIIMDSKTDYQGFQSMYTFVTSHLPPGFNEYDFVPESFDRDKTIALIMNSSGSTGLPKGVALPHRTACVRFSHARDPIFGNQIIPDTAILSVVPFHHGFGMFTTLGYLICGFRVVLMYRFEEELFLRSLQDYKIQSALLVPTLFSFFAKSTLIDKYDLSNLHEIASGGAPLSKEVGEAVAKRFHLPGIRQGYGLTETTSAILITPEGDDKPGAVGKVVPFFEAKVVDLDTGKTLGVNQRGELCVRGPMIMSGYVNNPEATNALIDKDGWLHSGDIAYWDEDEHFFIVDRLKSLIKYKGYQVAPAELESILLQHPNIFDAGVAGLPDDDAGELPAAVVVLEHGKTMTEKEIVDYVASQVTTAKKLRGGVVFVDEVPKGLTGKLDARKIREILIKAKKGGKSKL

For the compound `COC(=O)C1CCC(C(=O)OC)CC1` (centres undefined), the result in assay [1], in assay [2], in [3], in assay [4], in [5] and in assay [6] was inactive. In addition, the call in assay [7] and in assay [8] was inactive.
Turning to `Nc1ccc(S(=O)(=O)Nc2nccs2)cc1`, the result in assay [1], in assay [3], in assay [4] and in assay [5] was inactive.
As to `CCCCCC=O`, the result in assay [1], in assay [2], in assay [3] and in assay [4] was inactive.
For `OC[C@@H](O)[C@@H](O)[C@H](O)[C@@H](O)CO`, the result in assay [1], in [3], in [4], in assay [5], in assay [7] and in assay [8] was inactive.
Turning to `CCc1ccc(C(c2ccc(CC)cc2)C(Cl)Cl)cc1`, the result in assay [1], in assay [2], in assay [3], in [4] and in [5] was inactive.
Regarding `CC(CCl)OP(=O)(OC(C)CCl)OC(C)CCl` (centres undefined), the result in assay [1], in [2], in [4], in assay [5], in assay [7] and in assay [8] was inactive.
For `C1COCCN1`, the result in assay [1], in [2], in [3], in [4], in assay [5] and in assay [7] was inactive. Besides, the result in assay [8] was inactive.
Turning to `CCCCCCCCCCCCCCCC[N+](C)(C)Cc1ccccc1`, the result in [1] was inactive. Further, the half-maximal activity concentration (AC50) (commonly the concentration at which the activity in the assay is half-maximal) in assay [2] is 25.9 µM (active) and 27.1 µM (active); in assay [3], 75.8 µM (active) and 38.4 µM (active); in assay [4], 57.9 µM (active) and 23 µM (active); in assay [5], 42.3 µM (active) and 43.4 µM (active).
For `CCN(Cc1cccc(S(=O)(=O)O)c1)c1ccc(C(=C2C=CC(=[N+](CC)Cc3cccc(S(=O)(=O)O)c3)C=C2)c2ccc(O)cc2S(=O)(=O)[O-])cc1`, the concentration at half-maximal activity (AC50) in [9] was 19.1 µM (active); in [10] it was 7.74 µM (active); in assay [11] it was 3.86 µM (active).
Turning to `CNC(=S)NC`, the AC50 in [2] was 46.1 µM (active). Further, the result in [3], in assay [4], in assay [5], in [7] and in assay [8] was inactive.
